About 79,000 compounds went through this panel and 15% of them were active in at least one assay; those are over-represented in the sample as a whole. Values without a mark were called inactive. Calls of active or inactive are those of the source. Cut-off read from the data, not from the text of the source: active = growth inhibition above about 70%; inactive = the rest.

Experiment [1] in a line: NCI Yeast Anticancer Drug Screen. Data for the rad50 strain (AID 155).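 Note: 0% = growth of vehicle-only cultures of the same strain.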 Conditions: S. cerevisiae rad50 strain growth inhibition; at 50.0 µM; hits give high values. The gist of the method:
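Relative growth inhibition (compound vs vehicle) was measured in yeast with a defined repair-gene alteration.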

Experiment [2] in a line: NCI Yeast Anticancer Drug Screen. Data for the mec2-1 strain (AID 157). Particulars: S. cerevisiae mec2-1 strain, at 50.0 µM, hits give high values. The gist of the method:
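Compounds were applied to mec2-1 yeast cells. Their growth was then compared with that of vehicle-treated cultures to give growth inhibition.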

Experiment [3] is described as follows: NCI Yeast Anticancer Drug Screen. Data for the sgs1 mgt1 strain (AID 161).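 Note: 0% = growth of cultures given vehicle only.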 Particulars: S. cerevisiae sgs1 mgt1 strain, at 50.0 µM, hits give high values. The gist of the method:
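This yeast growth screen uses a strain with defined DNA-repair lesions; compound-treated growth is compared with vehicle-treated growth.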

A short description of experiment [4]: NCI Yeast Anticancer Drug Screen. Data for the cln2 rad14 strain (AID 165).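 Note: 0% = growth equal to vehicle treated cultures.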 Particulars: S. cerevisiae cln2 rad14 strain, at 50.0 µM, hits give high values. The method, boiled down: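 Strain: cln2 rad14 yeast, altered in cell cycle control and DNA damage repair. Read-out: growth inhibition vs vehicle.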
Experiment [5] is described as follows: NCI Yeast Anticancer Drug Screen. Data for the bub3 strain (AID 167). Conditions: S. cerevisiae bub3 mutant strain, at 50.0 µM, hits give high values. The method, boiled down:
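Screening used yeast with an engineered genetic alteration affecting cell cycle control. Compound-exposed cultures were compared with vehicle cultures, and reduced growth was taken as inhibition.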

Experiment [6] can be described thus: NCI Yeast Anticancer Drug Screen. Data for the mlh1 rad18 strain (AID 175). Conditions: S. cerevisiae mlh1 rad18 strain growth inhibition; at 50.0 µM; hits give high values. The method, boiled down:
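A repair-deficient yeast strain is exposed to test compound, and growth is scored relative to vehicle-treated controls.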

Consider `COc1ccc2c3c([nH]c2c1)C1CC2C(CC(O)C(OC)C2C(=O)O)CN1CC3` (stereo not given), for which the growth inhibition is -6.35% in experiment [1]; -23.7% in experiment [2]; -1.75% in experiment [3]; 15.2% in experiment [4]; 0.15% in experiment [5]; -4.9% in experiment [6].

For `NC(CCCCN=Cc1nc(-c2ccccc2)oc1O)C(=O)O` (stereo not given), the growth inhibition in experiment [1] is -33.6%; in experiment [2], -52.3%; in experiment [3], -50.6%; in experiment [4], 21.4%; in experiment [5], -27.7%; in experiment [6] it was -47.5%.

As to `O=C1OC(=O)C(=C(c2ccccc2)c2ccccc2)C1=C(c1ccccc1)c1ccccc1`, the growth inhibition was 51.8% in experiment [1]; 64.1% in experiment [2]; 48.4% in experiment [3]; 43.5% in experiment [4]; 53.1% in experiment [5]; 76.8% (active) in experiment [6].

For the compound `Cc1cc(C)c(-c2c(C)cc(C)c([N+](=O)[O-])c2C)c(C)c1N`, the growth inhibition was 98.1% (active) in experiment [1]; 98.8% (active) in experiment [2]; 98.4% (active) in experiment [3]; 96.5% (active) in experiment [4]; 97.2% (active) in experiment [5]; 97.8% (active) in experiment [6].

For `CONCC(=O)c1ccc(SC)cc1`, the growth inhibition is -18.4% in experiment [1]; 0.6% in experiment [2]; -13.8% in experiment [3]; -21.8% in experiment [4]; -9.7% in experiment [5]; 0% in experiment [6].

In the case of `Cc1c(C(=O)Nc2ccc(Cl)c(C(F)(F)F)c2)oc2cc(O)ccc2/c1=N\NC(N)=S`, the growth inhibition is -12.3% in experiment [1]; -14.4% in experiment [2]; -23.6% in experiment [3]; -7.85% in experiment [4]; -7.35% in experiment [5]; -17.4% in experiment [6].

In the case of `CCOC(=O)c1c2c(nc3c1CCCC3)CCCC2`, the growth inhibition in experiment [1] is 3.2%; in experiment [2], 3.45%; in experiment [3] it was -1.6%; in experiment [4], -1.05%; in experiment [5] it was 7.4%; in experiment [6], -24.9%.

On to `C=CCN1C(=O)/C(=C/c2ccc(OCC(=O)O)cc2)SC1=S`, for which the growth inhibition in experiment [1] was 5.7%; in experiment [2], -11.2%; in experiment [3] it was 0.05%; in experiment [4] it was -46.6%; in experiment [5], -1%; in experiment [6], -13.8%.

Regarding `CCOC(=O)c1ccc(NC(=O)CNC2CCCCC2)cc1`, the growth inhibition in experiment [1] is -0.05%; in experiment [2] it was -8.7%; in experiment [3] it was -3.2%; in experiment [4] it was -40.8%; in experiment [5], 4.55%; in experiment [6], -26.1%.

As for `O=S(=O)(Nc1cccc(C2=NCCN2)c1)c1cccc2c(S(=O)(=O)Nc3cccc(C4=NCCN4)c3)cccc12`, the growth inhibition is -9.6% in experiment [1]; -25.9% in experiment [2]; -30.1% in experiment [3]; -19% in experiment [4]; -12.2% in experiment [5]; -22.1% in experiment [6].

With `CC1(C)NC(c2ccccc2)c2ccsc2-n2cccc21` (stereo not given), the growth inhibition in experiment [1] is -27.7%; in experiment [2], -29.7%; in experiment [3] it was -15.7%; in experiment [4], 18.9%; in experiment [5], -9.85%; in experiment [6] it was -8.6%.

For the compound `COc1onc(C)c1CC(=O)O`, the growth inhibition is 2.7% in experiment [1]; 1.2% in experiment [2]; -7.3% in experiment [3]; -32.1% in experiment [4]; -8.65% in experiment [5]; 2.75% in experiment [6].

On to `O=C(COc1cccc(Cl)c1)Nc1ccc(Cl)cc1`, for which the growth inhibition is -0.5% in experiment [1]; -26.7% in experiment [2]; -18.9% in experiment [3]; -13.8% in experiment [4]; 17.4% in experiment [5]; 4.3% in experiment [6].

Take `CC(C)C(CC1CCCCC1)C(C)O` (stereo not given): the growth inhibition was -7.65% in experiment [1]; -0.45% in experiment [2]; -14.6% in experiment [3]; -14.4% in experiment [4]; -9.35% in experiment [5]; -17.6% in experiment [6].

In the case of `Cc1cc2c(cc1C)[n+](=O)c(C(=O)C/C(=N/OCCCc1ccccc1)C(=O)Nc1cc(Cl)ccc1Cl)c(C)n2[O-]`, the growth inhibition in experiment [1] was -35.1%; in experiment [2] it was 1.8%; in experiment [3], -7.2%; in experiment [4] it was 19.2%; in experiment [5] it was 9.1%; in experiment [6], -10.3%.

Take `O=c1cc[nH]c2ccc(Cl)cc12`: the growth inhibition is -10.2% in experiment [1]; 5.3% in experiment [2]; -4.4% in experiment [3]; -33.4% in experiment [4]; -7.1% in experiment [5]; -1.45% in experiment [6].

Consider `COc1cc(C(=O)O)c(I)c(OC)c1OC`, for which the growth inhibition in experiment [1] is -10.9%; in experiment [2], -5.85%; in experiment [3], -6.25%; in experiment [4], -4.85%; in experiment [5] it was 3.6%; in experiment [6] it was -9.65%.

`COC(=O)c1cc(C(=O)OC)c2c3[nH]cnc3ncn2c1=O`: the growth inhibition is 24.4% in experiment [1]; 9.85% in experiment [2]; 15.9% in experiment [3]; 18.6% in experiment [4]; 3.65% in experiment [5]; 21.4% in experiment [6].

With `C=C1OC(c2ccccc2NC)=NC12CCCCC2`, the growth inhibition in experiment [1] is -11.6%; in experiment [2] it was -51.5%; in experiment [3] it was -9.9%; in experiment [4], -2.65%; in experiment [5], -14.8%; in experiment [6], -11.2%.

As to `CCOC(=O)c1noc(Oc2ccc(Cl)cc2Cl)n1`, the growth inhibition in experiment [1] was -13.9%; in experiment [2], 0.15%; in experiment [3], -10.8%; in experiment [4], -4.35%; in experiment [5], -9.3%; in experiment [6], 15.1%.
